This is an account of results in ChEMBL document CHEMBL3988442, “University of Dundee, Small-Polar-MMV Screening Library” (2021).

The target of test [1] is T1, Aspartate--tRNA(Asp/Asn) ligase (Mycobacterium tuberculosis (strain ATCC 25618 / H37Rv)) (UniProt P9WFW3). Also: in the data most compounds retested in dose-response had high values.
T1 sequence (whole entry): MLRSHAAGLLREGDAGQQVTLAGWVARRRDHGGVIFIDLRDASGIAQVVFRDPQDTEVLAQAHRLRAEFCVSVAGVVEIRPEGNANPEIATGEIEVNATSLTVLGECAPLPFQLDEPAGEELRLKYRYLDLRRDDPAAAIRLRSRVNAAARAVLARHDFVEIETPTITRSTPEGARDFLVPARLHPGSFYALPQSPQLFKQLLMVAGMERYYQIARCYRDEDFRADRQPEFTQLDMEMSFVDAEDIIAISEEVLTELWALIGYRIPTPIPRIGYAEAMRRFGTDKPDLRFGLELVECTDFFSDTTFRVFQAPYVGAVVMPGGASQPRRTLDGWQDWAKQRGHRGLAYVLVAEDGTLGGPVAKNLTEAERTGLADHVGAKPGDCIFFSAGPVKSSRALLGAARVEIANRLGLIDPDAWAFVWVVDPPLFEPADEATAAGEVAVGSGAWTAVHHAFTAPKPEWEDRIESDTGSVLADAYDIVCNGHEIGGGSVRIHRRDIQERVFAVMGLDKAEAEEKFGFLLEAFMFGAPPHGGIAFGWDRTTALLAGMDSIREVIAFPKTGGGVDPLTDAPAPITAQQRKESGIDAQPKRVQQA
As to the kind of experiment: Assay for Asp RNA synthetase-1 from Mycobacterium tuberculosis. Type of test: functional. The conditions noted are these: 30 µM. Set-up: scale not given: direction of the effect not stated beside the values.

Test [2] addresses Shiga toxin 2 (Escherichia coli O157:H7) (UniProt P09385+P09386). The test is described as follows: E. coli 0.157:H7 Shiga Toxin SOP - stx2 screening assay. It is filed as functional. Set-up: scale not given: direction of the effect not stated beside the values. The conditions noted are these: 30 µM.

In the case of `COCCNC(=O)[C@H]1C[C@@H]2CCN(Cc3ccoc3)C[C@H]2O1`, the Percent Effect in test [1] was 3.35%; in test [2], -3.8%.
The corresponding values for `N#CCSCCCN1CCN(C(=O)c2ccc(Cl)cc2)CC1` are 0.593% and -35.2%.
As to `CC(=O)N1CCCn2nc(CNS(=O)(=O)N3CCCCCC3)cc2C1`, the Percent Effect in test [1] was -7.71%; in test [2], -4.22%.
In the same order, the values of `CN(C)CC1(O)CCN(S(=O)(=O)c2ccc(F)cc2)C1` (configuration not stated) are -0.491% and 12.7%.
In the same order, the values of `Cc1ccoc1C(=O)N1CCOCC2(CCN(c3ncccn3)C2)C1` (configuration not stated) are 5.74% and 8%.
As for `Cc1cn2nc(N3CCCC3CC(C)(C)C)sc2n1` (configuration not stated), the figures for the Percent Effect in test [1] and in test [2] were 1.06% and 22.9%, respectively.
The corresponding values for `Cc1nc(C2CCCN(C(=O)c3ccc(Cn4cccn4)o3)C2)no1` (configuration not stated) are -5.64% and 12.3%.
`O=C(Cn1cnc(NC(=O)CC2CCCC2)n1)NCc1ccccc1`: the Percent Effect in test [1] is -1.37%; in test [2] it was 12.3%.
In the case of `Cc1nc(C)n(CC2CCCN2CC(=O)NCCc2ccccc2)n1` (configuration not stated), the Percent Effect in test [1] was -7.16%; in test [2], -6.86%.
For `CN1CCc2cc(C(CNS(=O)(=O)c3cccs3)N3CCCC3)ccc21` (configuration not stated), the figures for the Percent Effect in test [1] and in test [2] were -0.102% and -6.23%, respectively.
For `COc1cc(C)nc(N2CCN(C(=O)CN(C)C3CC3)CC2)n1`, the values for the Percent Effect in test [1] and in test [2] were 0.9% and -33.1%, respectively.
Consider `O=C1CCSCC(C(=O)N2CCCC2)N1` (configuration not stated), for which the Percent Effect in test [1] was -3.45%; in test [2], -6.39%.
In the same order, the values of `Cc1ccc(C(=O)N2CCn3cc(CN4CCCCC4)nc3C2)o1` are 8.53% and -27.2%.
For `Cc1nccc(C2CN(Cc3cc[nH]n3)CCO2)n1` (configuration not stated), the results for the Percent Effect in test [1] and in test [2] were -1.53% and 2.02%, respectively.
For `COCCN1CCC(CNC(=O)C2(c3cccc(C)c3)CC2)CC1`, the Percent Effect was 5.2% in test [1] and -5.28% in test [2].
On to `O=C(NCC(F)F)N1CCC(n2ccc(C(F)(F)F)n2)CC1`, for which the results for the Percent Effect in test [1] and in test [2] were -6.76% and -7.64%, respectively.
Regarding `CC(Oc1ccccc1C(F)(F)F)C(=O)NS(=O)(=O)C(C)C` (configuration not stated), the values for the Percent Effect in test [1] and in test [2] were -4.49% and 4.69%, respectively.
Consider `CN(C)S(=O)(=O)c1ccc(CN2CCCC2CO)o1` (configuration not stated), for which the Percent Effect in test [1] is -0.169%; in test [2], 24%.
The corresponding values for `CNC(=O)CN1CCC(NC(=O)N(C)Cc2cc(C)on2)CC1` are -6.28% and 19%.
As for `COc1cccc(OCC(=O)NS(=O)(=O)c2ccc(C)s2)c1`, the results for the Percent Effect in test [1] and in test [2] were 1.83% and -6.18%, respectively.
For the compound `COCCN1CC[C@@H]2O[C@@H](COCC(=O)N3CCCC3)CC[C@@H]21`, the results for the Percent Effect in test [1] and in test [2] were -4.13% and -8.7%, respectively.
The corresponding values for `Cc1ccnc(OCC(=O)N2CCC(C(N)=O)CC2)n1` are -6.44% and 1.84%.
In the same order, the values of `OC1(Cn2ccc3ncccc32)CCN(Cc2ccccn2)CC1` are 11.7% and -31.8%.
For `Cc1cccc(NC(=O)N2CCCn3cnc(CN4CCCC4)c3C2)c1`, the Percent Effect in test [1] was -3.25%; in test [2], -16.8%.
With `Cc1nc(C)n(C2CCCN(C(=O)c3ccc(NC4CC4)nc3)C2)n1` (configuration not stated), the results for the Percent Effect in test [1] and in test [2] were -1.66% and -7.5%, respectively.
For `Cc1csc(C2CCCN(C(=O)c3cnc4n[nH]c(C)c4c3)C2)n1` (configuration not stated), the results for the Percent Effect in test [1] and in test [2] were 0.533% and 21.9%, respectively.
As for `CC(C)N(CC(N)=O)Cc1csc(Cc2ccccc2)n1`, the Percent Effect came out at 0.228% in test [1] and 12% in test [2].
With `Cc1nc(CN2CCn3cc(CNC(=O)C4CCC4)nc3C2)cs1`, the Percent Effect in test [1] is 11%; in test [2] it was -50.1%.
The corresponding values for `Cn1cccc1C(=O)N1CCCC2(CCCN2Cc2cccnc2)C1` (configuration not stated) are 7.03% and 19.4%.
In the same order, the values of `CN(Cc1cccc(F)c1)S(=O)(=O)N1CCOCC1` are -3.02% and 3.45%.
In the same order, the values of `COc1ccc(C2=C(C)C(N3CCc4ccccc4C3)=NS2(=O)=O)cc1` are 2.67% and -90%.
Turning to `Cc1cccnc1NC(=O)NC(C)Cn1cccn1` (configuration not stated), the Percent Effect in test [1] was -3.52%; in test [2], 15.4%.
`Cc1ccc(S(=O)(=O)NC(=O)c2cccc(OCC(N)=O)c2)s1`: the Percent Effect in test [1] is 2.86%; in test [2], -20.2%.
Turning to `CCc1nc(CN(C(C)=O)C2CCN(Cc3cnc(C)cn3)C2)no1` (configuration not stated), the Percent Effect in test [1] was -0.742%; in test [2] it was -16.6%.
On to `CS(=O)(=O)NC[C@]12COC[C@H]1CN(CC1CCCC1)C2`, for which the values for the Percent Effect in test [1] and in test [2] were 0.107% and 6.37%, respectively.
Turning to `c1cncc(-c2nccc(CN3CCCC3)n2)c1`, the results for the Percent Effect in test [1] and in test [2] were 2.87% and -20.7%, respectively.
As for `Cc1cnc2c(S(=O)(=O)NCC3CCS(=O)(=O)C3)cccc2c1` (configuration not stated), the Percent Effect in test [1] is 3.04%; in test [2] it was -5.77%.
On to `CCc1ccccc1-n1nnc(C(=O)O)c1-c1ccccn1`, for which the Percent Effect in test [1] was 6.47%; in test [2], -3.21%.
Regarding `CCOc1ccc(Cl)c(C(=O)NCc2ccc(C(=O)NC)cc2)n1`, the figures for the Percent Effect in test [1] and in test [2] were -2.66% and 13%, respectively.
In the case of `O=C(c1cccs1)N1CCC(O)(CN2CCc3ccccc3C2)C1` (configuration not stated), the results for the Percent Effect in test [1] and in test [2] were -5.2% and -25.3%, respectively.
With `Cc1cnn(CC2CN(c3ncnc4ccsc34)CCO2)c1` (configuration not stated), the Percent Effect in test [1] is -1.51%; in test [2], -0.262%.
As for `CCn1ncc(Br)c1CN(C)S(=O)(=O)c1ccc(C)cc1`, the Percent Effect in test [1] was 0.0735%; in test [2], -7.09%.
For `Cc1nc(NCCc2ccc(Cl)cc2)cc(C(=O)N2CCOCC2)n1`, the Percent Effect in test [1] was 12.1%; in test [2], -64.7%.
As for `COc1ccc(CNCc2ccnc(N3CCOCC3)c2)c(OC)c1`, the Percent Effect stood at 1.38% in test [1] and 17.1% in test [2].
As for `Cc1nnc2n1CCN(C(=O)c1cc(Cl)c(Cl)n1C)C2`, the results for the Percent Effect in test [1] and in test [2] were -1.68% and 8.23%, respectively.
The corresponding values for `CN(C)C(=O)Cc1nc(CN2CCn3c(nnc3C3CC3)C2)cs1` are -1.22% and 10.2%.
